Rows were chosen to be rich in hits. Some 2.4% of all compounds tested hit in one or more screens of this group.
CHO-K1 Ca antag: counter-screen for M1 antagonists: effect in parental CHO-K1 cells. ATP-induced calcium, Fluo-8 fluorescence. inhibition, % at 3 µM. actives 0.6% (n = 360,000);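 active = inhibition above a per-plate cutoff, the plate's mean sample inhibition plus 3 SD, cut at about 24% in these data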
CHRM1 PAM: human CHRM1 positive allosteric modulation. P11229. CHO-K1 hM1, Fluo-8 calcium fluorescence, ACh EC20; 0% = ACh EC20, 100% = maximal ACh. activation, % at 3 µM. actives 0.088% (n = 360,000); in the data active = activation above about 19%, passing the limit was not always enough
Target sequence (P11229 whole entry, looked up): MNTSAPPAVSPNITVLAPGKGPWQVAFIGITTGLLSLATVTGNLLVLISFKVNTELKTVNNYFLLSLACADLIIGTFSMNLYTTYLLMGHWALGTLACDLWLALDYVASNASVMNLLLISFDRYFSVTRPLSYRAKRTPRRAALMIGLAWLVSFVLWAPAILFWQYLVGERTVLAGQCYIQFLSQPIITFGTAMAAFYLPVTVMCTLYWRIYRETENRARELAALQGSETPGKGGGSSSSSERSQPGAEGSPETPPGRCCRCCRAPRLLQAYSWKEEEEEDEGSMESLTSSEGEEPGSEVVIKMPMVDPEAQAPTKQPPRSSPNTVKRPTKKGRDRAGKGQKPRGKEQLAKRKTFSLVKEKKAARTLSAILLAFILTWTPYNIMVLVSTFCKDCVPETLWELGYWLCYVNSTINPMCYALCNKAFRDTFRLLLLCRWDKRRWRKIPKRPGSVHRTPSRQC
CHRM1 agonist: agonists of human M1 muscarinic receptor; CHO-K1 hM1, Fluo-8 calcium fluorescence, agonist mode; 0% DMSO, 100% acetylcholine EC100; activation, % at 3 µM; actives 0.33% (n = 360,000); AID 588814;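 active = activation above the run's mean compound activation plus 3 SD, cut at about 16% in these data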;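 note: peak over basal fluorescence ratio within a 140 s kinetic read after compound addition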
M1 ag parental: M1 agonist counterscreen hit in parental CHO-K1 cells. Fluo-8 calcium fluorescence; scaled to maximal ATP response, vehicle zero. activation, % at 3 µM. actives 0.48% (n = 360,000). AID 602248; in the data active = activation above about 15%;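 note: untransfected CHO-K1 host cells lacking M1 receptor as counterscreen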
CHO-K1 Ca PAM: M1 PAM counterscreen hit in parental CHO-K1 cells. actives 0.02% (n = 360,000). activation, % at 3 µM. ATP EC20, Fluo-8 calcium fluorescence; 0% at ATP EC20, 100% at ATP max;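 active = activation above the run cutoff, the mean activation of all test compounds plus 3 SD, cut at about 40% in these data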;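 note: peak over basal fluorescence ratio in a 140 s read after ATP addition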
CHRM1 antagonist: human CHRM1 antagonism. AID 588852. inhibition, % at 3 µM. actives 1.3% (n = 360,000). CHO-K1 hM1, Fluo-8 calcium fluorescence, ACh EC80 antagonist;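 active = percent inhibition above its own plate's cutoff, namely the mean of that plate's compound wells plus 3 SD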;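 note: peak over basal fluorescence ratio during 140 s after agonist addition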
A number is an active result; . = inactive; / = no result given.

SMILES | CHO-K1 Ca antag | CHRM1 PAM | CHRM1 agonist | M1 ag parental | CHO-K1 Ca PAM | CHRM1 antagonist
O=C(c1ccccc1)C(Nc1ccccn1)c1ccccc1 (stereo unspecified) | . | . | . | . | . | 35
Cc1c(/N=C/c2ccco2)n(Cc2ccccc2)c2ccccc12 | . | . | . | . | . | .
COc1ccc2cc(S(=O)(=O)N3CCCCCC3)ccc2c1 | . | . | . | . | . | .
c1ccc(-c2ccccc2OCCCCN2CCCCC2)cc1 | . | . | . | . | . | 32
CCOC(=O)C1CCCN(C(=O)c2cccc(S(=O)(=O)N(C)c3ccc(C)cc3)c2)C1 (stereo unspecified) | . | . | . | . | . | 37
O=C(c1ccc(Cl)s1)N1CCN(C23CC4CC(CC(C4)C2)C3)CC1 | . | . | . | . | . | .
CCCN1C(=O)/C(=C/c2c(N3CCNC(=O)C3CC(=O)OCC)nc3c(C)cccn3c2=O)SC1=S (stereo unspecified) | . | . | . | . | . | 39.0
Cc1cc2nc(-c3nnnn3-c3c(C)cccc3C)c(=O)[nH]c2cc1C | 23.8 | / | / | . | . | /
Cc1nnc(NC(=O)c2sc3nc(-c4cccs4)cc(C(F)(F)F)c3c2N)s1 | . | . | 51.6 | 19.7 | . | 39.2
COc1ccc(OCc2n(CC(=O)OC3CC(C)CCC3C(C)C)c3ccccc3[n+]2C)cc1 (stereo unspecified) | . | . | . | . | . | 39
CCOC(=O)C1=C(CC)Nc2ccccc2N=C1NC(=O)Nc1ccc(Cl)c(Cl)c1 | . | . | . | . | . | 33.1
COC(=O)N1CCN(c2ccc(C)cc2)C(C)C1 (stereo unspecified) | . | . | . | . | . | .
COc1ccc(C(=O)NC2CC3CCCC(C2)N3Cc2ccccc2)cc1 (stereo unspecified) | . | . | . | . | . | .
Cc1cc(/C=C2/SC(=S)N(c3cccc(C(F)(F)F)c3)C2=O)c(C)n1-c1cccnc1 | 36 | . | . | . | . | 43
CN1C(=O)/C(=C/c2ccccc2OCc2cccc(F)c2)N(C)C1=S | . | . | . | . | . | 99.6
O=C(NCC1CCCO1)c1cc2c([nH]c3ccccc32)c(-c2cccc(Cl)c2)n1 (stereo unspecified) | . | . | . | . | . | 35.3
CC(=O)c1cccc(NC(=O)C(C)OC(=O)c2ccc3ncsc3c2)c1 (stereo unspecified) | . | . | . | . | . | .
CCn1c(=O)c(-c2cc(=O)[nH][nH]2)c(O)c2ccccc21 | . | . | . | . | . | .
O=C(O)c1cccc(N2C(=O)c3cccc4c(Cl)ccc(c34)C2=O)c1 | . | . | . | . | . | .
O=C(CN1C(=O)S/C(=C\c2ccccc2F)C1=O)NC1CCS(=O)(=O)C1 (stereo unspecified) | . | . | . | . | . | .
CN(C)c1nc2ccccc2n(C)c1=O | 24 | . | . | . | . | .
CC(C)(C)c1ccccc1OCCN1CCCC1 | . | . | . | . | . | 43
c1ccc(Nc2cccc3ccccc23)cc1 | . | . | . | . | . | .
CN1CCN(c2ccncc2S(=O)(=O)N2CCCCC2)CC1 | . | . | . | . | . | 26.6
COc1cccc(N=Nc2ccc3cccnc3c2O)c1 | . | . | 30 | 38 | . | 31
SMILES | CHO-K1 Ca antag | CHRM1 PAM | CHRM1 agonist | M1 ag parental | CHO-K1 Ca PAM | CHRM1 antagonist
CCOc1cccc(=O)c2c(C)n(Cc3ccccc3)c(C)c12 | . | . | . | 23.4 | . | .
CCCCN(C)C(=O)c1ccc2c(c1)N(CC)C(=O)c1ccccc1S2=O (stereo unspecified) | . | . | . | . | . | .
CC(=O)C1CCC2C3CCC4=CC(=O)CCC4(C)C3C(O)CC12C (stereo unspecified) | . | . | . | . | . | .
CCOC(=O)C1=C[C@@H](C(C)(C)C)N(S(=O)(=O)c2ccc(C)cc2)[C@H]1c1ccccc1Cl | 24 | . | . | . | . | .
NC(=O)C1CCN(c2nc(-c3cccc(N)c3)cs2)CC1 | . | . | . | . | . | .
O=C(Nc1cccc(Cl)c1N1CCCC1)c1ccc([N+](=O)[O-])o1 | . | . | . | . | . | .
C(=C\c1ccccc1)/CN1CCN(C(c2cc3ccccc3o2)c2nnnn2-c2ccc3c(c2)OCCO3)CC1 (stereo unspecified) | . | . | . | . | . | 76.3
Cc1nn(Cc2ccccc2)c(Cl)c1/C=C/C(=O)OCC(=O)NC(C)C(C)C (stereo unspecified) | . | . | . | . | . | .
Cc1cc(NC(=O)c2ccc(Cl)cc2)n(CCC#N)n1 | . | . | . | 16 | . | .
Nc1cccc(N2C(=O)c3cccc4c(N)ccc(c34)C2=O)c1 | . | . | 44.5 | 15.3 | . | .
Cc1ccc(NC2=NCC(Cc3ccc(Br)cc3)S2)cc1 (stereo unspecified) | . | . | . | . | . | 38.2
O=C(O)c1ccc(N/N=C/c2cn(Cc3ccccc3F)c3ccccc23)cc1 | . | . | . | 23 | . | .
CCN1CCN(C2=C(Cl)C(=O)N(Cc3ccccc3)C2=O)CC1 | . | . | . | . | . | 78
COc1ccc(C(c2nnnn2-c2ccc3c(c2)OCCO3)N2CCN(C/C=C/c3ccccc3)CC2)cc1 (stereo unspecified) | . | . | . | . | . | 93.5
COC(=O)c1ccc(C23CC4(C2)[C@H](CN(C)[C@@H]4c2ccccc2)C3c2ccccc2)cc1 (stereo partly specified) | . | . | . | . | . | .
Nc1ccc2nc3c(=O)n(C4CCCCC4)c(=O)[nH]c3nc2c1 | 30 | . | 100 | 95 | . | .
CN1C(=O)CSc2ccc(NC(=O)NCc3ccco3)cc21 | . | . | . | . | . | .
CCc1ccc[n+](-c2[nH]c(=O)sc2/C=N/NC([S-])=Nc2ccccc2)c1 | . | . | . | . | . | .
Cc1ccc(NC(=O)c2cnn(-c3ccccc3)c2NC(=O)c2ccco2)cc1C | . | . | . | . | . | .
Cc1cccc(S(=O)(=O)C(C#N)c2nc3ccccc3nc2N2CCCC2)c1 (stereo unspecified) | 27 | . | . | . | . | .
O=C(CC(=O)N/N=C/c1cccs1)NCc1ccccc1 | . | . | . | 16 | . | .
COC(=O)c1c(C(=O)OC)c(-c2ccc(F)cc2)n2c1CS(=O)(=O)C2 | . | . | . | . | . | .
Cn1c(=O)c(=O)n(C)c2cc(S(=O)(=O)N3CCC(Cc4ccccc4)CC3)ccc21 | . | . | . | . | . | .
COc1cccc(C(NC(C)=O)c2nc(-c3ccc(C)c(C)c3)cs2)c1 (stereo unspecified) | 26.0 | . | . | . | . | .
CNC(=O)/C(C#N)=C/c1ccc(-c2nc3ccccc3s2)o1 | . | . | . | . | . | .
CCCNC(=O)c1nnsc1S(=O)(=O)c1ccc(Cl)cc1 | . | . | . | . | . | 96
O=C(Nc1ccc(Cl)cn1)Nc1ccc(Cl)cn1 | . | . | . | . | . | .
COc1cc(/C=C(\C#N)C(=O)c2c[nH]c3ccccc23)cc(OC)c1O | . | . | 23 | 19 | . | .

Compound activity deposited in PubChem BioAssay by The Scripps Research Institute Molecular Screening Center.
